# From paper PMC5540273 (PLoS ONE, 2017)
# Legend:
# Conditions in all cases: concentration: 1 μM, replicates: in singlicate; n = 1
# [1] = tested on: WNK4
# [2] = tested on: T1, YANK1
# T1 construct: gene STK32A
# [3] = tested on: T2, YANK2
# T2 construct: gene STK32B
# [4] = tested on: T3, YANK3
# T3 construct: gene STK32C
# [5] = tested on: T4, YES
# T4 construct: gene YES1
# [6] = tested on: T5, YSK1
# T5 construct: gene STK25
# [7] = tested on: T6, YSK4
# T6 construct: gene MAP3K19
# [8] = tested on: ZAK
# [9] = tested on: ZAP70
# [10] = tested on: T7, p38-alpha
# T7 construct: gene MAPK14
# [11] = tested on: T8, p38-beta
# T8 construct: gene MAPK11
# [12] = tested on: p38-delta
# [13] = tested on: T9, p38-gamma
# T9 construct: gene MAPK12
# 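Further: KINOMEscan kinase panel screen.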
SMILES,%Inh [1] [%],%Inh [2] [%],%Inh [3] [%],%Inh [4] [%],%Inh [5] [%],%Inh [6] [%],%Inh [7] [%],%Inh [8] [%],%Inh [9] [%],%Inh [10] [%],%Inh [11] [%],%Inh [12] [%],%Inh [13] [%]
Cc1ccc(C)c(NC(=O)NCCNc2ccnc(Nc3ccc(F)cc3)n2)c1 [GSK1379878],23,0,0,0,0,0,0,34,0,6,0,45,0
FC(F)(F)c1ccc(-c2cc(-c3c[nH]nc3-c3ccccn3)ccn2)cc1 [GW599550],42,98.8,10,0,6,20,28,24,0,28,0,50,16
COc1cc2c(Nc3cccc(NC(=O)c4ccccc4)c3)ncnc2cc1OCCCN1CCOCC1 [GSK223810],0,7,0,2,15,12,36,0,0,81,89,0,6
CN1CCC(n2cnc(-c3ccc(F)cc3)c2-c2ccnc(NC3CCNCC3)n2)CC1 [SB-229482],0,0,2,1,0,0,0,4,0,89,23,38,38
Fc1ccc(Nc2nccc(-c3c(-c4ccc(Cl)cc4)nn4ncccc34)n2)cc1F [GW829058],28,0,4,30,0,0,47,18,13,26,19,4,37
Nc1nc(-c2ccc3c(N)n[nH]c3c2)cc(N2CCC[C@@H](C(=O)Nc3ccccc3)C2)n1.O=C(O)C(F)(F)F.O=C(O)C(F)(F)F [GSK2288359],0,4,0,0,0,5,9,3,0,0,0,18,27
O=c1cc(N2CCOCC2)nc2n(Cc3cccc(Cl)c3)ccn12 [GSK2296823],0,0,0,18,23,10,19,0,0,0,0,38,56
Cl.Cl.c1ccc(-c2cc3ccncc3cc2OC2CCNCC2)cc1 [GSK1122999],28,20,0,0,15,8,64,0,0,4,0,44,40
Fc1cccc(COc2ccc(Nc3ncnc4cc[nH]c34)cc2Cl)c1,28,26,0,9,20,0,18,0,0,0,13,28,20
Nc1n[nH]c2nnc(-c3ccccc3)cc12 [SB-517389],0,13,0,21,16,0,75,24,0,0,0,39,0
CS(=O)(=O)CCNCc1ccc(-c2ccc3ncnc(Nc4ccc(OCc5ccccc5)c(Cl)c4)c3c2)o1.Cl [GW574783],22,0,24,8,1,0,2,0,0,0,0,21,0
CSc1nn2c(=O)cc(N3CCOCC3)nc2n1Cc1cccc(Cl)c1Cl [GSK2347225],0,16,7,19,31,12,0,0,0,0,0,59,16
COc1ccc(Nc2nccc(N3CCC(NC(=O)Nc4ccc5c(c4)OCO5)C3)n2)cc1 (centres unmarked) [GSK1379745],24,3,15,16,0,0,7,0,0,12,0,14,3
c1ccc(-c2ccc3c(-c4ccnc(Nc5ccc6c(c5)OCCO6)n4)cnn3n2)cc1 [GW818941],0,0,13,0,5,0,0,10,20,0,0,26,0
